In the supplement of paper PMC10849652 one finds log2 fold change data, which are given here for 39 targets.

Holding throughout (assay): log2 fold change, soluble protein after heating vs DMSO (PISA); higher = thermal stabilisation; K562 lysate, 10 uM; active = over 0.2 and 3.5 SD of the protein, either way, in both replicates (recomputed)
Compound in assay [1]: NCC(=O)Nc1ccc(-n2nc(C(F)(F)F)cc2-c2ccc3c(ccc4ccccc43)c2)cc1
The method in brief:
(§1)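 A 30 min treatment with 10 μM compound was applied to crude K562 extract at 1 mg/mL protein in PBS pH 7.4 with 1 mM MgCl2. Heating for 3 min spanned 48°C-58°C, after which aliquots were pooled, adjusted to 0.5% NP-40 at 4°C and spun at 21,000xg for 90 min. TMTpro 16plex LC-MS/MS of the supernatant, with channel sums equalised, gave values recorded as log-two fold change in thermal stability against solvent controls, from duplicates.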

Compound in the next assay: c1cn2cc(-c3ccc4cn[nH]c4c3)nc(Nc3ccc(N4CCOCC4)cc3)c2n1 [entospletinib]
In outline: as §1

Compound in another assay: O=C(CCCCCCC(=O)Nc1ccccc1)NO [vorinostat]
In outline:
as §1

Compound in a further assay: O=C(O)c1ccc2c(c1)nc(Nc1cccc(Cl)c1)c1ccncc12 [silmitasertib]
The method in brief:
as §1

Compound in assay [2]: O=C1NC(=O)C(c2cnc3ccccn23)=C1c1cn2c3c(cc(F)cc13)CN(C(=O)N1CCCCC1)CC2
In outline: as §1

Of roughly 8,800 targets only a part is listed; those with a hit were picked by preference. About 0.5% of all pairs of compound and target were hits. Values without a mark were called inactive.

Sequence of UniProt O60927 (O60927 whole entry, looked up): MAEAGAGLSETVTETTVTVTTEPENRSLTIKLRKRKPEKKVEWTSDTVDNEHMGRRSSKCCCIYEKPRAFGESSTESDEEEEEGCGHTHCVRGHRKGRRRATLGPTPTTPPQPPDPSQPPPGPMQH
Sequence of UniProt Q9UHX1 (Q9UHX1 whole entry, looked up): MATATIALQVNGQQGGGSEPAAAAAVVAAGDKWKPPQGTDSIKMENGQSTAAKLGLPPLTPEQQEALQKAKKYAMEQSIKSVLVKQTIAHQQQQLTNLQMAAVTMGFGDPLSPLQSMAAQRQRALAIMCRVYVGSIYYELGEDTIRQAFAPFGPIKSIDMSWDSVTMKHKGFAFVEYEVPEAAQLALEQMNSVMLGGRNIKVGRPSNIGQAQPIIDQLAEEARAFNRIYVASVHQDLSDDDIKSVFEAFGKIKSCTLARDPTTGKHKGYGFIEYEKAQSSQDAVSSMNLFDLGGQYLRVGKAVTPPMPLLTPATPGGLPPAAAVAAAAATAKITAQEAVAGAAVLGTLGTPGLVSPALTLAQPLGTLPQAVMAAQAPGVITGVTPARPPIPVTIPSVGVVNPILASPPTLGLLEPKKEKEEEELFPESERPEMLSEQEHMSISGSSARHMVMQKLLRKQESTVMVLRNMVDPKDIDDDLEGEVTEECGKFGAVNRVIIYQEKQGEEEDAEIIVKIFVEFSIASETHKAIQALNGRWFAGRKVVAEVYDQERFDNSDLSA
Sequence of UniProt Q9BRQ0 (Q9BRQ0 whole entry, looked up): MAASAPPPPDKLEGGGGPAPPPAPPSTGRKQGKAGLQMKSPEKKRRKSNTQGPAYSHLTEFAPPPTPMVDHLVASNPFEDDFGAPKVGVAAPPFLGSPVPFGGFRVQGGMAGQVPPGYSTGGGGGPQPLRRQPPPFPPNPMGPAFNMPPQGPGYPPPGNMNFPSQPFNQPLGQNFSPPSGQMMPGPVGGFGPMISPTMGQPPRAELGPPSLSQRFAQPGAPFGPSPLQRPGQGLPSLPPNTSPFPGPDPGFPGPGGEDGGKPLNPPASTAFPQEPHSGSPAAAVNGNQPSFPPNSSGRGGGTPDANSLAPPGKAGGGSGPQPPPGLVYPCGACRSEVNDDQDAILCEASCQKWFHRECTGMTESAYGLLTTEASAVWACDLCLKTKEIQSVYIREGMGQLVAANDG
Sequence of UniProt Q4G0T1 (Q4G0T1 whole entry, looked up): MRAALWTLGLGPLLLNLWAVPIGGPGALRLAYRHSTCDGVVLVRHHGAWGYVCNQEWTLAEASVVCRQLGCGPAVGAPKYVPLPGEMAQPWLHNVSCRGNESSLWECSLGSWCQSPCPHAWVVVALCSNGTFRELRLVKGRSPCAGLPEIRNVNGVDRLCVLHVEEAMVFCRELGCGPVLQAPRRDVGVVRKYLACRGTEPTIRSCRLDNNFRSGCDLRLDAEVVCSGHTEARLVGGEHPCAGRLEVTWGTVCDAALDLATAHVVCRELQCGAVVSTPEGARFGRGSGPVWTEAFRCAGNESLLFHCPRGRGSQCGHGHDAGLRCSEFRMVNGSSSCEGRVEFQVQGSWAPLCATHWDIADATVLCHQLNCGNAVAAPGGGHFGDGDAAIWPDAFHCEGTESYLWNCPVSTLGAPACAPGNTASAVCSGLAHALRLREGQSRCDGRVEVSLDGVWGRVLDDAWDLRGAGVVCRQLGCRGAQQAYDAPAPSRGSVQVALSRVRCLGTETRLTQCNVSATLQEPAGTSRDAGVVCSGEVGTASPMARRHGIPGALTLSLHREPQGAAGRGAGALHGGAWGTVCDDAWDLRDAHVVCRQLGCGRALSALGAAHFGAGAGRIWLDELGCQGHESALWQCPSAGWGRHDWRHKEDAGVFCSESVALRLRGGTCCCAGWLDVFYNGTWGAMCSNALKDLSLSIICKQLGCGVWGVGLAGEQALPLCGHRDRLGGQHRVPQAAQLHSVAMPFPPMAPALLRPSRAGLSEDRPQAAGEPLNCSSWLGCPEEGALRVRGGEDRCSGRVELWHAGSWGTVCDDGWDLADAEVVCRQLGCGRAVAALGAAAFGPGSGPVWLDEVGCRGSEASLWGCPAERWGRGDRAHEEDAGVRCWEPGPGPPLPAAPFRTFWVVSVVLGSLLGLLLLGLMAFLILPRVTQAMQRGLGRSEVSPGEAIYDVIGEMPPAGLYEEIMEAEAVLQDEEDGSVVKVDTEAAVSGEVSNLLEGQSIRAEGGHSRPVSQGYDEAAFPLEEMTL
Sequence of UniProt Q9H0N5 (Q9H0N5 whole entry, looked up): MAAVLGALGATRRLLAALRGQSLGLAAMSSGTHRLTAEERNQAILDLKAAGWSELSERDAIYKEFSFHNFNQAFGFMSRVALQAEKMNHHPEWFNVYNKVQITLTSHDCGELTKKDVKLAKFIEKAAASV
Sequence of UniProt P53350 (P53350 whole entry, looked up): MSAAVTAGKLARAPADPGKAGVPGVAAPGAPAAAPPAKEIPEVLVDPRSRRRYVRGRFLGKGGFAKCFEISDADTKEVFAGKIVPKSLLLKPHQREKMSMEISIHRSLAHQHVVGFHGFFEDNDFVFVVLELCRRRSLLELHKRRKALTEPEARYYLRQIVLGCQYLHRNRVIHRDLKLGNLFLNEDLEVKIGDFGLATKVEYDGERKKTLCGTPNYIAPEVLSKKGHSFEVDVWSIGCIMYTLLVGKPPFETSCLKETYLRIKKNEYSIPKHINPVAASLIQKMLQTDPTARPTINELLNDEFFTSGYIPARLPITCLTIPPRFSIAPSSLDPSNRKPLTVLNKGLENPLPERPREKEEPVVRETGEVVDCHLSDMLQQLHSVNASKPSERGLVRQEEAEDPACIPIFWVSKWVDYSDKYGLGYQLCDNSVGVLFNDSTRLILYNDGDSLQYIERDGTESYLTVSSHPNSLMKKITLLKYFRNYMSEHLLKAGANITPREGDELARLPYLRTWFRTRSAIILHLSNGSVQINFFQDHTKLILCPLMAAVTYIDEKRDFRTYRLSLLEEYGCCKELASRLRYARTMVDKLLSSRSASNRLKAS
Sequence of UniProt P78364 (P78364 whole entry, looked up): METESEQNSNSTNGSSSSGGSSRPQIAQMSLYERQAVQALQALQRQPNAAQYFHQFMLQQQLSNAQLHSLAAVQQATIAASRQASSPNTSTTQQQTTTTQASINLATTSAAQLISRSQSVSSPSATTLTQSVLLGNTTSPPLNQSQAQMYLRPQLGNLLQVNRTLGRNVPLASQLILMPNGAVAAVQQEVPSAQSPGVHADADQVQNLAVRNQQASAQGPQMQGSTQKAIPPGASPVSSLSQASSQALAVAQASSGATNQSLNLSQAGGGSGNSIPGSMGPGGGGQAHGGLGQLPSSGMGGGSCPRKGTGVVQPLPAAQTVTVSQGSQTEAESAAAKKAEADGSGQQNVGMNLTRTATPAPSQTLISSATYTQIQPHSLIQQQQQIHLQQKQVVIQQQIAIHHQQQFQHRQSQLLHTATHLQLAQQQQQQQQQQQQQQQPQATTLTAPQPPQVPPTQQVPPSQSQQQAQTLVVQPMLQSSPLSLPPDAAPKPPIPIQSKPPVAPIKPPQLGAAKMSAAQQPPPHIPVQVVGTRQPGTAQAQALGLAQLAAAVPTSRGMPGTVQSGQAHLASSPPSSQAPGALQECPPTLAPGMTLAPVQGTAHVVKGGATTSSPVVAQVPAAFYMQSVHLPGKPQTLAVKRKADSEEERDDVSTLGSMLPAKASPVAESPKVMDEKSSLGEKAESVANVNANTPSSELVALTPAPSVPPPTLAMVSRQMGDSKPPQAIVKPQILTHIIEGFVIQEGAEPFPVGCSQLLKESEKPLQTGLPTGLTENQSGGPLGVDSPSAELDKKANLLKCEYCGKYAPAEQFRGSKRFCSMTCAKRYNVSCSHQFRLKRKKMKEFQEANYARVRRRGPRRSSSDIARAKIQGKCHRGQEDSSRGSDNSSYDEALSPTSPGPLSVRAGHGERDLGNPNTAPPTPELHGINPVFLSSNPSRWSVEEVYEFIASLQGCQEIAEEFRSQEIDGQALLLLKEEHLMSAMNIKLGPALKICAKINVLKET
Sequence of UniProt Q8TEQ8 (Q8TEQ8 whole entry, looked up): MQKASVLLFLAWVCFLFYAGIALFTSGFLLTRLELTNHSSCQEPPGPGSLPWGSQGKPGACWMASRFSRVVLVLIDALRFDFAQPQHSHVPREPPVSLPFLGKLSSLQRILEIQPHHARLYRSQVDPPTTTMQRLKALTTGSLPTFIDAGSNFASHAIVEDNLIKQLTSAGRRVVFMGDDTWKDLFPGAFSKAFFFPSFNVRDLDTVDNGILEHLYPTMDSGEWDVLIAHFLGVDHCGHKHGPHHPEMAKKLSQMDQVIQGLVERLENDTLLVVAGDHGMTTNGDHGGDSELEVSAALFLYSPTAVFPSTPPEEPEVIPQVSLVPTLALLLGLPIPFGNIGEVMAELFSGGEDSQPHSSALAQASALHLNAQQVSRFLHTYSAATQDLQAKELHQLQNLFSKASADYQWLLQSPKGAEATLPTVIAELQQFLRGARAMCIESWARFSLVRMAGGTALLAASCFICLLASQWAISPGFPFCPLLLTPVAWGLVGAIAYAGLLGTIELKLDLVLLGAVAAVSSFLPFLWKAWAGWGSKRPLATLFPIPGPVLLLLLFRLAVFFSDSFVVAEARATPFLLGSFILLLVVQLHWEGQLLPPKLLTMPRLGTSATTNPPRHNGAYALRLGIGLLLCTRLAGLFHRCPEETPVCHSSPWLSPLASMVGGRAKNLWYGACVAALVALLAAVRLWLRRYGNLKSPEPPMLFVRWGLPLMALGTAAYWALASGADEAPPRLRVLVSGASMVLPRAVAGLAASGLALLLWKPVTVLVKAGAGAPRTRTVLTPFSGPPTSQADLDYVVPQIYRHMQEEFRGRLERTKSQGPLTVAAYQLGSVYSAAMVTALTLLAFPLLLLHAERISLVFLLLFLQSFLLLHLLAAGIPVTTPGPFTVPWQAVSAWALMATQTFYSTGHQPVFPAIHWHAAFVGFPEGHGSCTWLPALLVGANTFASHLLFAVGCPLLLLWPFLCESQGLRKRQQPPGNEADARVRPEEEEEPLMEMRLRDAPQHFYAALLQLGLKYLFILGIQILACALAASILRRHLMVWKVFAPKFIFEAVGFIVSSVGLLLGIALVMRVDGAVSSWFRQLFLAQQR

With PHF14 (UniProt O94880), the log2 fold change in assay [1] is -0.062; in the assay with entospletinib, 0.039.
Regarding PICALM (UniProt Q13492), the log2 fold change is 0.02 in assay [1]; 0.048 with vorinostat; 0.003 with silmitasertib; -0.019 in assay [2]; -0.005 in the assay with entospletinib.
In the same order, the values of POLR2M (UniProt P0CAP2) are 0.034, 0, -0.029, -0.027 and 0.076.
For the target PRR4 (UniProt Q16378), the log2 fold change in assay [1] is 0.009; with vorinostat, 0.229; with silmitasertib, -0.176; with entospletinib it was 0.302.
With PRADC1 (UniProt Q9BSG0), the log2 fold change in the assay with vorinostat was 0.07; with silmitasertib, -0.041; in assay [2], -0.012.
As to PPME1 (UniProt Q9Y570), the figures for the log2 fold change with vorinostat, in the assay with silmitasertib and with entospletinib were -0.673 (active), 0.185 and -0.063, respectively.
On to PIGO (UniProt Q8TEQ8), for which the log2 fold change was -0.156 in assay [1]; 0.15 in the assay with vorinostat; 0.18 with silmitasertib; 0.121 in assay [2]; -0.015 in the assay with entospletinib.
With PICALM (UniProt H0YCY1), the log2 fold change in the assay with vorinostat is 0.202; in the assay with silmitasertib, -0.07.
As to PTPN7 isoform 3 (UniProt P35236), the log2 fold change in assay [1] was 0.031; in the assay with vorinostat, -0.491 (active); with silmitasertib it was 0.01; in assay [2], -0.044; with entospletinib, -0.008.
In the case of PDIA4, A0A499FI48, the log2 fold change in assay [2] is 0.045.
For the target PLK1 (UniProt P53350), the log2 fold change in assay [1] is 0.027; with vorinostat it was -0.638 (active); with silmitasertib, 0.005; in assay [2], 0.022; with entospletinib it was 0.072.
Turning to PCBP2 (UniProt F8VRH0), the log2 fold change is -0.982 (active) with vorinostat, -0.441 with silmitasertib and 0.006 in assay [2].
On to PYGO2 (UniProt Q9BRQ0), for which the log2 fold change is 0.151 in the assay with vorinostat, -0.067 in the assay with silmitasertib, -0.003 in assay [2] and 0.269 (active) with entospletinib.
With PLXND1 (UniProt Q9Y4D7), the log2 fold change with vorinostat was -0.132; with silmitasertib, 0.174; in assay [2], 0.018.
On to POLR2F (UniProt U3KPV3), for which, in the assay with entospletinib, the log2 fold change is -0.113.
For the target PDE2A (UniProt O00408), the log2 fold change in assay [1] was 0.195; in the assay with vorinostat it was 0.117; with silmitasertib it was 0.022; in assay [2] it was 0.071; in the assay with entospletinib, 0.01.
With PFN3 (UniProt P60673), the log2 fold change in assay [1] was 0.158; in assay [2] it was -0.142; in the assay with entospletinib, -0.134.
In the case of PPP2R3C (UniProt Q969Q6), the log2 fold change in assay [1] is -0.019; in the assay with vorinostat, -0.362; with silmitasertib, 0.086; with entospletinib it was 0.074.
Take PHOSPHO2 (UniProt C9JD35): the log2 fold change was 0.004 in assay [2] and 0.155 with entospletinib.
With PUF60 (UniProt Q9UHX1), the log2 fold change in assay [1] is -0.007; with vorinostat, 0.15; with silmitasertib it was -0.029; in assay [2], 0.002; in the assay with entospletinib it was 0.002.
As for PPP2R5C isoform 5 (UniProt Q13362), the log2 fold change is 0.002 in assay [1]; 0.049 in the assay with vorinostat; 0.019 with silmitasertib; 0.022 in assay [2]; 0.011 with entospletinib.
Regarding PRKAR2A (UniProt P13861), the log2 fold change in assay [1] was 0.005; in the assay with vorinostat it was -0.037; with silmitasertib it was -0.008; in assay [2] it was -0.06; with entospletinib, -0.035.
In the same order, the values of PWP1 (UniProt Q13610) are -0.082, 0.139, -0.033, 0.022 and -0.003.
For the target PHC1 (UniProt P78364), the log2 fold change in assay [1] was 0.042; in assay [2], 0.151; with entospletinib it was 0.073.
Consider NA (UniProt Q4G0T1), for which the figures for the log2 fold change (in the assay with vorinostat; with silmitasertib; in assay [2]) were -0.027, 0.092 and -0.036, respectively.
Turning to PECR (UniProt Q9BY49), the log2 fold change with entospletinib was 0.115.
With PCBD2 (UniProt Q9H0N5), the log2 fold change in assay [1] is 0.008; with vorinostat, 0.034; in the assay with silmitasertib it was 0.01; in assay [2] it was -0.006; with entospletinib it was 0.003.
PPP1R14C (UniProt Q8TAE6): the log2 fold change in assay [1] was -0.061; with entospletinib it was -0.046.
Turning to PNPLA4 (UniProt P41247), the log2 fold change in assay [1] was -0.012; in assay [2] it was -0.093; with entospletinib, -0.046.
Regarding PRG4 (UniProt Q92954), in assay [2], the log2 fold change is -0.145.
PIP5K1A (UniProt Q99755): the log2 fold change was -0.014 with vorinostat, -0.033 with silmitasertib and 0.047 in assay [2].
On to PDE4DIP (UniProt E9PS60), for which the log2 fold change is 0.002 in assay [1]; -0.157 with vorinostat; 0.082 with silmitasertib; 0.039 in assay [2]; 0.103 with entospletinib.
As to PFN1 (UniProt I3L3D5), in the assay with entospletinib, the log2 fold change was -0.194.
Regarding PI4K2B (UniProt Q8TCG2), the log2 fold change in assay [1] was -0.038; in the assay with vorinostat it was -0.054; with silmitasertib, 0.041; in assay [2], 0.011; with entospletinib, 0.014.
Take POM121C (UniProt A8CG34): the log2 fold change with vorinostat was 0.077; with silmitasertib, -0.196.
On to PPP3CA isoform 2 (UniProt Q08209), for which the log2 fold change in assay [1] is 0.006; with vorinostat, 0.042; with silmitasertib, 0.014; in assay [2], -0.025; in the assay with entospletinib, 0.066.
For PPP1R11 (UniProt O60927), the log2 fold change with vorinostat was -0.31 (active); in the assay with silmitasertib, 0.034; in assay [2], 0.028; with entospletinib it was -0.029.
Take PTK2 isoform 2 (UniProt Q05397): the log2 fold change was -0.056 in the assay with vorinostat, 0.046 with silmitasertib and 0.007 in the assay with entospletinib.
Consider PCBP2 (UniProt F8W0G4), for which the log2 fold change in assay [1] is 0.083; with vorinostat it was -0.058; in the assay with silmitasertib, 0.025; with entospletinib, -0.088.
